# DAX1 inh: DAX1 (NR0B1) inhibitors, primary screen, cell-based, HEK293, Gal4-DAX1, luciferase luminescence. Nuclear receptor subfamily 0 group B member 1 (Homo sapiens), P51843. HEK293 Gal4-DAX1 luciferase reporter. inhibition, % at 6.75 µM. actives 0.99% (n = 340,000). AID 504766, 2011;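 active = inhibition above the mean over all tested compounds plus 3 SD, cut at about 4.2% in these data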;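 also: 0% = DAX1-transfected cells with DMSO and 100% = empty-vector control cells with DMSO; inhibition shows as a rise in luminescence from relieved DAX1 repression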
# HSF1 inhib: HSF1 inhibitors in luciferase reporter cells, primary screen, cell-based, NIH3T3, luminescence. AID 2098, 2009. activity change, negative = inhibition, % at 7.5 µM (by protocol). NIH3T3-HGL HSE-luciferase, MG132-induced, luminescence 8 h; hits give low values. actives 0.77% (n = 300,000);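 active = more than half of replicate wells show activity change below -50%, luminescence cut by over half; inconclusive = some wells, but at most half, below -50%; inactive = no replicate well below -50%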;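 also: luciferase reports HSF-1 transcriptional activity via heat shock element; 0% = median of DMSO wells and -100% = zero luminescence signal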
# AHR activator: AHR activators, primary screen, cell-based, luminescence, luciferase reporter, human | AHR-responsive luciferase reporter cells | actives 2.5% (n = 320,000) | Aryl hydrocarbon receptor (Homo sapiens), P35869 | activation, % at 5 µM | AID 2796, 2010; in the data active = activation above about 47%;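 also: 0% = vehicle wells and 100% = reference agonist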
# Target sequence (P35869 whole entry, looked up): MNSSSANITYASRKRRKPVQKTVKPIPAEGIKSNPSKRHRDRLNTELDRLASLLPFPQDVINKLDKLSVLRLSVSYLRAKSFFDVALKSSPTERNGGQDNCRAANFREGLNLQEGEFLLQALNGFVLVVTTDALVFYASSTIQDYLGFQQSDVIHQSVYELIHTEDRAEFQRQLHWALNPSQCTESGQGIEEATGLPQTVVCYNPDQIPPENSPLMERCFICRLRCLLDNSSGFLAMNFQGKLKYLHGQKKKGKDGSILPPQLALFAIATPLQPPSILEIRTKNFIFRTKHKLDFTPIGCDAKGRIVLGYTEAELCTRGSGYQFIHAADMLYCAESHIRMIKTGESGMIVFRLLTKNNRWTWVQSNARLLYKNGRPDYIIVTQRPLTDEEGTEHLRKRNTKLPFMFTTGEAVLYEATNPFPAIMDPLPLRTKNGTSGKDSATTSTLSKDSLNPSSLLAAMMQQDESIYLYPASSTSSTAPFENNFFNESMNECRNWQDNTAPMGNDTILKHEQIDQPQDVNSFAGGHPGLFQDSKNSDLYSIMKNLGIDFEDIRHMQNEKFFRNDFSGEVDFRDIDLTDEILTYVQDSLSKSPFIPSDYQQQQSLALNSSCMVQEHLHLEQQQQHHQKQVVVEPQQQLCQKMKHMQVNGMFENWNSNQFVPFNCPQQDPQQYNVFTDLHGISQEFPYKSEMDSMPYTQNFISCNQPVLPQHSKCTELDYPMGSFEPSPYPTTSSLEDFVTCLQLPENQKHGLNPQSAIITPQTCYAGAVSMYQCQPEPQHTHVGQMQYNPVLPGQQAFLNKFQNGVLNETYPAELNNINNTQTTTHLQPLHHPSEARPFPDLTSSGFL
# HSP90 inh: HSP90 inhibitors, primary screen, cell lysate, luminescence. actives 0.91% (n = 290,000). Rabbit reticulocyte lysate, luciferase refolding luminescence, 3 h. AID 1789, 2009. Heat shock protein HSP 90 (rabbit reticulocyte lysate; luciferase refolding). inhibition, % at 5.6 µM;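 active = inhibition above the screen-wide mean plus 3 SD, computed separately per campaign, cut at about 16% in these data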;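 also: 0% = DMSO wells and 100% = 60 µM geldanamycin wells; inhibitors lower the luminescence because luciferase stays unfolded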
# FXN GAA850 act: FXN promoter activators, primary screen, cell-based, luciferase luminescence, HEK293 lucGAA850. actives 0.56% (n = 360,000). activation, % at 6 µM. HEK293 lucGAA850 FXN promoter luciferase reporter, 24 h; percent of 10 µM SAHA response. AID 540364, 2011;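 active = activation above the average of all compounds screened plus 3 SD, cutoff fixed separately per campaign, cut at about 7.5% in these data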;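 also: 0% = DMSO wells and 100% = 10 µM SAHA wells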
# HSF-1 act: HSF-1 activators, primary screen, NIH3T3-HGL cells, MG132 stress, luminescence, single point; NIH3T3-HGL HSF-1 luciferase reporter, 8 h; 100% = twice DMSO control signal; activation, % at 9 µM; actives 1.7% (n = 300,000);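 active = mean replicate activation of at least 50% with a set share of replicates each reaching 50%; inconclusive = only one of those two conditions met; inactive = mean below 50% and too few replicates reaching it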;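 also: 0% = median of the neutral control wells and 100% = twice that signal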
# HSP90 inh confirm: HSP90 inhibitors, confirmation, cell lysate, luminescence | shares compounds with HSP90 inh | rabbit reticulocyte lysate, luciferase refolding luminescence, 3 h | inhibition, % at 5.9 µM | actives 64% (n = 2,300) | AID 1846, 2009; in the data active = inhibition above about 18%;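 also: 0% = vehicle wells and 100% = reference inhibitor wells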
# FLuc counter: firefly luciferase inhibitors, HSP90 counter-screen, confirmation, artefact control for HSP90 inhibitor project, biochemical, luminescence, triplicate; purified native firefly luciferase; inhibition, % at 5.9 µM; shares compounds with HSP90 inh; actives 48% (n = 2,300);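 active = inhibition above the mean inhibition of all tested sample wells plus 3 SD, cut at about 10% in these data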;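 also: 0% = DMSO with luciferase and 100% = wells lacking luciferase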
# * hit, by the source's call; ? = inconclusive; . = not tested or not shown. Most compounds without a hit are left out; they make up all but 5.9% or so of the library.
SMILES,DAX1 inh,HSF1 inhib,AHR activator,HSP90 inh,FXN GAA850 act,HSF-1 act,HSP90 inh confirm,FLuc counter
Oc1ccccc1-c1cc(-c2ccc3c(c2)OCCO3)n[nH]1,1,13,7,21*,5,37,38*,35*
Cc1noc(C)c1COc1cccc(C(=O)N(C)Cc2nc3ccccc3c(=O)[nH]2)c1,0,.,1,.,2,.,.,.
COc1ccc(C(=O)Nn2c(SCC(=O)NCc3ccccc3)nc3ccccc3c2=O)cc1,-3,-61*,-2,68*,-7,-68,50*,49*
O=C(Cc1nc2ccccc2[nH]1)c1cccc([N+](=O)[O-])c1,-3,-15,9,20*,0,10,27*,5
CCc1nc(SCC(=O)c2cccc([N+](=O)[O-])c2)n[nH]1,0,15,4,-4,2,?,.,.
COc1ccc(N(C)C(=O)Nc2ccc3c(c2)nnn3C)cc1,1,8,-3,3,2,5,.,.
CC1=NN(C(=O)c2ccc(Cl)cc2)C(O)(c2ccccc2)C1 (stereo unspecified),-1,7,5,-3,1,6,.,.
Cc1ccc(C)c(S(=O)(=O)N2CCCCC2CCNC(=O)C(=O)NCc2ccncc2)c1 (stereo unspecified),-1,0,6,.,0,15,.,.
Cn1c(CO)cnc1-c1ccccc1,-1,0,1,-2,2,-9,.,.
Cn1c2ccccc2c2nnc(SCC(N)=O)nc21,-2,3,14,-1,4,-1,.,.
Oc1ccc(-c2cn3cc(C(F)(F)F)ccc3n2)cc1,-4,37,-3,17*,3,48,49*,40*
CCOC(=O)/C(=C/c1ccc(OC(=O)c2ccncc2)cc1)C(C)=O,2,16,3,-2,0,14,.,.
O=[N+]([O-])c1ccc(/C=N/NC(=S)Nc2ccccc2F)o1,2,0,10,6,3,20,.,.
Nc1ccc(SCc2cccnc2)cc1,-1,1,7,-1,1,6,.,.
Cc1nc(NC(=O)c2ccccc2)sc1-c1csc(Nc2ccc(Cl)cc2Cl)n1,.,-12,43,45*,.,3,35*,-13
CC1(C)CCc2cc(-c3ccnc(=S)[nH]3)ccc2O1,2,-42,-8,18*,-2,-43,9,-17
COc1ccc(S(=O)(=O)N(C)C[C@@H]2Oc3c(NS(=O)(=O)c4cn(C)cn4)cccc3C(=O)N([C@@H](C)CO)C[C@@H]2C)cc1,1,.,-1,.,2,.,.,.
COC(=O)Cn1c(=O)c2c(nc3n2CC(C)CN3Cc2ccccc2)n(C)c1=O (stereo unspecified),0,0,-1,-3,0,3,.,.
CC(=O)Nc1ccc(NC(=O)CN(C)CCC#N)cc1,0,-15,2,-2,-1,-11,.,.
O=C(Nc1ccsc1C(=O)O)c1ccccc1,2,-2,5,-3,2,-1,.,.
O=C(CCn1c(=S)[nH]c2ccccc2c1=O)NCCc1ccccc1,0,-10,12,59*,2,16,5,-5
CS(=O)(=O)N(CCCC(=O)N1CCCCCC1)c1cccc(Cl)c1,-2,0,2,1,0,2,.,.
C/C(=N/Nc1ccc(C(=O)O)cc1)c1ccc(O)c(O)c1O,-2,-12,-7,29*,2,-11,54*,45*
N#C/C(=C\c1c(Cl)cccc1Cl)c1nc2ccccc2o1,0,5,2,-3,0,11,.,.
COC(=O)C1CCN(C(=O)c2ccc3nc(-c4cccc(OC)c4)oc3c2)CC1,-1,-12,10,51*,7,-7,63*,-10
SMILES,DAX1 inh,HSF1 inhib,AHR activator,HSP90 inh,FXN GAA850 act,HSF-1 act,HSP90 inh confirm,FLuc counter
CC(=O)OC1CC(C)N(C(=O)c2ccccc2)c2ccc(C)cc21 (stereo unspecified),1,4,-1,1,0,10,.,.
OC[C@@H]1CN(CCN2CCOCC2)C[C@H](n2cnc3c(NCc4ccco4)ncnc32)O1,.,.,.,.,1,.,.,.
CN1CCN(C(=O)C2=C[C@@H](c3ccc(Br)cc3)C[C@@H](OCc3ccc(CO)cc3)O2)CC1,2,-7,5,25*,-2,-6,-3,-4
Cc1cc(C)c(S(=O)(=O)Nc2ccc[nH]c2=O)c(C)c1,2,3,-2,2,2,4,.,.
O=C1Cc2cc(S(=O)(=O)Nc3cccc([N+](=O)[O-])c3)cc3c2N1CCC3,0,14,1,-2,4,26,.,.
Cc1ccc(NS(=O)(=O)c2ccc(OCC(=O)N3CCOCC3)cc2)cc1,-1,-12,0,-3,2,-10,.,.
CCOc1ccc(C(=O)N(CC(=O)Nc2cccc(C)c2C)CC2CCCO2)cc1OC (stereo unspecified),-1,.,2,.,1,.,.,.
Cc1ccc(-c2cn(S(=O)(=O)c3cccc4nsnc34)nc2N)cc1,-1,6,13,3,1,2,.,.
CN(C)c1ccc(/C=C/C=C2/SC(=S)N(c3ccccc3)C2=O)cc1,0,-22,1,34*,3,-24,21*,12*
COc1ccc(Cl)cc1Nc1nc(-c2sc(NC(=O)c3ccccc3)nc2C)cs1,.,5,95*,40*,.,9,24*,-3
Cc1cc(C)c(C(N)=O)c(SCC(=O)c2cc(C)c(C)cc2C)n1,-1,0,20,4,-1,21,.,.
COc1cccc2cc(-c3nc4ccccc4o3)c(=O)oc12,4.4*,14,18,19*,3,6,18*,2
CC(C)(C)N=C1NN=C(c2ccc(Cl)cc2)CS1,4,?,7,20*,-1,-59,22*,22*
Cc1ccc(Nc2nc(-c3sc(NC(=O)c4ccc([N+](=O)[O-])cc4)nc3C)cs2)cc1,.,-14,6,81*,.,-18,45*,-10
c1ccc2c(c1)CCN(C1CCCCC1)C2,0,-2,5,3,1,7,.,.
CC(C)C(=O)N(Cc1cc(=O)[nH]c2ccccc12)c1ccccc1,0,2,10,81*,0,8,-7,-7
NS(=O)(=O)c1ccc(NC(=O)COC(=O)c2ccc(S(=O)(=O)N3CCOCC3)cc2)cc1,-1,.,-2,.,1,.,.,.
Cc1cc(C)n2nc(CNS(=O)(=O)c3ccc(C(C)(C)C)cc3)nc2n1,.,.,.,.,1,.,.,.
Cc1cc(C(=O)Nc2ccccc2[N+](=O)[O-])cs1,1,3,11,6,3,10,.,.

# Source: PubChem BioAssay (several laboratories)
